Among the data in PubChem BioAssay AID2018 (Sanford-Burnham Center for Chemical Genomics, 2009) are inhibition values, retold here.

Screen size: about 1,200 compounds; about 600 (50%) were called active. So high a share suggests a set chosen from earlier hits. This is one part of the list. Potency and affinity values are given separately. Unmarked numbers belong to inactive results. Cut-off read from the data, not from the text of the source: active = inhibition above about 42%; inactive = the rest.

This experiment deals with SUMO-conjugating enzyme UBC9 (Homo sapiens) (UniProt P63279). In words: blockers of UBC9-mediated SUMO conjugation – biochemical, AlphaScreen, SUMOylation inhibitor project, confirmation (AID 2018). Conditions: AlphaScreen in vitro SUMOylation assay; at 35 µM; hits give high values. (Alpha assays give light when donor and acceptor beads are brought close together.)
Chain of SUMO-conjugating enzyme UBC9 (Homo sapiens) (P63279 whole entry, looked up): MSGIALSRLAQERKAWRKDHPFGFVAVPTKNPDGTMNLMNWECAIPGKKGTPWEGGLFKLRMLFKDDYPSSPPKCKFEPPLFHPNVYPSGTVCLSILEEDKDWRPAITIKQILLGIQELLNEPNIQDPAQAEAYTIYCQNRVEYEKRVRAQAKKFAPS
Consider `N#CCCN(Cc1cccnc1)C(=S)NC1CC2C=CC1C2` (centres undefined), for which the inhibition was -4.1%. On to `COC1=C(Nc2ccc(O)cc2)C(=O)c2ccccc2C1=O`, for which the inhibition is 74.4% (active). The same measure for `COc1ccc(O)c(C(c2c(C)[nH][nH]c2=O)c2c(C)[nH][nH]c2=O)c1`: 17.7%; for `CC1=CC(C)(C)N2C(=O)C(=Nc3ccc(O)cc3)c3cccc1c32`: 95.8% (active); for `N#Cc1sc2nc(-c3ccccc3)cc(-c3ccco3)c2c1N`: 96.1% (active).

As for `CCN(c1ccccc1)S(=O)(=O)c1ccc(Cl)c(NC(=O)COC(=O)c2cc(O)c3ccccc3c2O)c1`, the inhibition is 73% (active). The same measure for `COCCNC(=O)CCC1CCN(Cc2ccc(-c3ccccc3)cc2)CC1`: -1.3%; for `O=C(CSc1nnc(SCc2ccccc2)s1)N/N=C/C=C\c1ccco1`: 65% (active).

Regarding `[O-]/C(=C(\C(=S)Nc1cccc2ccccc12)[n+]1cccc(CO)c1)c1ccc(Cl)s1`, the inhibition is 31.7%. The figure for `CC1CCN(C2=C(NS(=O)(=O)c3ccc(Br)cc3)C(=O)c3ccccc3C2=O)CC1` is 94% (active); for `CC(=O)Nc1ccc2nc3ccccc3nc2c1` it is 15.1%; for `COc1ccc2c(c1)Cc1sc(NC(=O)c3ccco3)nc1-2` it is 40.3%.

For `Oc1ccc(NCc2cccc(OCc3ccccc3)c2)cc1`, the inhibition is 81.1% (active). The same measure for `COc1ccc2ccc3c(c2c1)N=C[C@]1(O3)N(C)c2ccccc2C1(C)C`: 27.7%; for `Cc1c(N2C(=O)c3ccc4c5c(ccc(c35)C2=O)CC4)c(=O)n(-c2ccccc2)n1C`: 93.9% (active); for `Cc1ccc(/C=C2\SC(=S)N(c3cccnc3)C2=O)o1`: 33.6%. Turning to `Cc1ccc(C)n1-c1nccc(-c2cccs2)n1`, the inhibition is 21.2%. The figure for `Cc1ccc(F)c(NC(=S)Nc2cccc3ccccc23)c1` is 10.1%.

Consider `O=[N+]([O-])c1c(NCCO)cc(N2CCCCCC2)c2nonc12`, for which the inhibition was 6%. In the case of `COc1ccc(Cn2c(C)c(C)c(C#N)c2NC(=O)Nc2ccc(F)cc2)cc1`, the inhibition is -26.7%. The same measure for `CCc1cc2c(=O)c(Oc3ccccc3F)c(C)oc2c(CN(C)C)c1O`: -4.3%. The figure for `COc1ccccc1/C=N/NC(=O)c1ccc(CN2C(=O)c3cccc4cccc2c34)cc1` is -17.1%; for `O=C(CNc1cccc2ccccc12)N/N=C/c1ccc([N+](=O)[O-])o1` it is 37.5%; for `Nc1nnc(-c2cc3c(ccc4ccccc43)oc2=O)s1` it is 46.1% (active). The figure for `O=C1C(Cl)=C(N2CCN(c3ccccc3[N+](=O)[O-])CC2)C(=O)c2ccccc21` is 101% (active). On to `Cc1[nH][nH]c(=O)c1C(c1c(C)[nH][nH]c1=O)c1cn(Cc2ccc(F)cc2)c2ccccc12`, for which the inhibition was 50.9% (active). The figure for `COc1ccc(N2C(=O)[C@@H]3[C@H](C2=O)[C@H]2c4ccccc4C=CN2[C@@H]3C(C)=O)cc1` is 53.6% (active); for `CCc1ccccc1NC(=O)Nc1cccn(Cc2ccccc2F)c1=O` it is 2.6%; for `C[n+]1cccc2c(Br)ccc([O-])c21` it is 102% (active). The same measure for `O=S(=O)(Nc1ccc(O)c2ccccc12)c1cccs1`: 51.7% (active); for `Cc1ccc(NC(=S)Nc2cccc3ccccc23)cc1F`: 3.1%. The figure for `CCN(CC)Cc1c(O)ccc2c(=O)c(Oc3ccccc3OC)coc12` is 3.9%; for `O=C(O)c1cc(-c2ccco2)nn1-c1ccc(Cl)cc1` it is 54.7% (active); for `O=S(=O)(c1ccc2nc(-c3ccco3)c(-c3ccco3)nc2c1)N1CCOCC1` it is 52% (active). In the case of `COc1cc(OC)cc(-c2nc(-c3ccccc3)no2)c1`, the inhibition was -70.2%. The figure for `CCCC(=O)NC(=S)Nc1cccc2c(O)cccc12` is 10.1%; for `Cc1nnc(Sc2cc(NCCO)c([N+](=O)[O-])c3nonc23)s1` it is 24.5%; for `Cc1cccc(NC2=C(NCCO)C(=O)c3ccccc3C2=O)c1` it is 82% (active). The same measure for `Cc1[nH][nH]c(=O)c1C(c1ccc(-c2ccc(Cl)c(C(=O)O)c2)o1)c1c(C)[nH][nH]c1=O`: 73.1% (active); for `O=C(CCCN1C(=O)/C(=C/c2ccco2)SC1=S)Nc1ccccc1C(=O)O`: 76.9% (active). The figure for `CC(C)Cn1c(N)c(C(=O)NCC2CCCO2)c2nc3ccccc3nc21` (centres undefined) is 0%; for `Cc1cc2c(NC(=O)Nc3ccccc3)cccc2nn1` it is 26.1%; for `COc1ccc(Cc2n[nH]c(=S)n2NC(=O)Nc2ccc(Cl)c(Cl)c2)cc1` it is 24.4%. Regarding `Cc1ccc(-n2nc(C)c3c2OC(N)=C(C#N)C3c2ccc(C)o2)cc1` (centres undefined), the inhibition was 81.4% (active).

Consider `O=C1CC(N2CCOCC2)=NN1c1ccc([N+](=O)[O-])cc1`, for which the inhibition is 51.4% (active). The same measure for `Cc1cc2oc(C(=O)Nc3ccc(S(=O)(=O)Nc4nccs4)cc3)cc(=O)c2cc1Cl`: 75% (active); for `Cn1nccc1NC(=O)Nc1cccc(Br)c1`: -0.2%; for `COc1ccc(S(=O)(=O)C(C#N)c2nc3ccccc3nc2N2CCCCC2)cc1` (centres undefined): 42.8% (active).

On to `COc1ccc(CNC(=O)c2c(C)oc3c2C(=O)c2ccccc2C3=O)cc1`, for which the inhibition is 49.7% (active). The figure for `C=CCNc1nc(NCc2ccccc2)c(C#N)c2c1CN(C)CC2` is 36.6%; for `CCOc1cc(CNc2ccc(N3CCN(C(C)=O)CC3)cc2)cc(Br)c1OC` it is 45.3% (active). The same measure for `N#CC1=C(N)Oc2n[nH]c(-c3cccs3)c2C1c1cccs1` (centres undefined): 33.5%; for `O=C1C=C(O)c2c(O)cccc2C1=O`: 43.1% (active). The figure for `CC1(C)Nc2ccc(O)cc2-c2c1ssc2=S` is 59.8% (active); for `COc1ccc(C(=O)N2CCC(O)(c3ccc(F)cc3)CC2)cc1OC` it is -18.3%.

With `O=C(CN1C(=O)CSC1=O)Nc1ccc(C(=O)O)cc1`, the inhibition is -7.6%. The figure for `O=[N+]([O-])c1ccc(O)c(C=Nc2cccc3ncccc23)c1` is 19.8%; for `S=c1[nH]nc(-c2cc(-c3ccccc3)n[nH]2)n1/N=C/c1ccc(Cl)c(Cl)c1` it is 12.5%; for `CCN(CC)C(=O)c1sc2nc(-c3ccncc3)[nH]c(=O)c2c1C` it is 0.7%. Turning to `N#Cc1c(N)n(CCNC(=O)c2ccccc2)c2nc3ccccc3nc12`, the inhibition was 29.4%.

Consider `Cc1ccc(C)c(S(=O)(=O)Nc2ccc(O)c3ccccc23)c1`, for which the inhibition was 39.8%. The same measure for `CN(C)c1cc(N/N=C/c2ccccc2C(F)(F)F)nc(N(C)C)n1`: 72.9% (active); for `O=C(N/N=C/c1ccc(O)cc1O)C(=O)N/N=C/c1ccc(O)cc1O`: 101% (active); for `c1ccc2c3c(cc(N4CCOCC4)c2c1)OC1(N2CCOCC2)CCCCC1O3` (centres undefined): 92% (active). The same measure for `S=c1[nH]nc(-c2cc(-c3ccco3)[nH]n2)n1-c1ccccc1Cl`: 96.5% (active); for `CN(C)/C=N/c1nc2nccc(-c3cccc(Cl)c3)n2n1`: -11.7%; for `CCCCCCC(C)OC(=O)c1ccccc1C(=O)O` (centres undefined): 10.7%. The same measure for `O=C(N/N=C/c1ccc(O)c2ncccc12)c1cccc(Br)c1`: 65.3% (active). On to `OC(COc1ccccc1)CSc1ncn[nH]1` (centres undefined), for which the inhibition was 2.4%. As to `COc1ccc(C=Nc2cccc3ncccc23)cc1`, the inhibition is 16.5%. The same measure for `CC(C)c1ccc(NC(=S)Nc2cccc3ccccc23)cc1`: 24.3%; for `Fc1ccc(NC(=S)Nc2cccc3ccccc23)cc1F`: -4.6%. The figure for `COc1cc2c(C#N)c(N3CCN(C)CC3)nc(N)c2c(N)n1` is 21.5%; for `FC(F)(F)c1ccccc1NC(=S)Nc1cccc2cnccc12` it is 18.9%.

Turning to `NS(=O)(=O)c1cnccc1Nc1ccc(Cl)cc1`, the inhibition was -32.2%. The figure for `Oc1cccc(C=NCc2ccccc2)c1O` is 51.5% (active); for `Nc1ccc2oc(-c3cccs3)nc2c1` it is -13.9%. The same measure for `O=C(O)c1cc(Cl)c(Cl)cc1C(=O)Nc1cccc2ncccc12`: 9.9%; for `O=C1CCN(c2ncccc2[N+](=O)[O-])CC1`: -9.6%. The same measure for `COc1cc2cc(NC(C)=O)cc(NCc3ccccc3)c2cc1OC`: 50.6% (active).

As to `CCOc1cc2c(C#N)c(N3CCCCC3)nc(N)c2c(N)n1`, the inhibition was 101% (active). Turning to `O=C(N/N=C/c1cc(Cl)cc([N+](=O)[O-])c1O)c1ccccc1NS(=O)(=O)c1cccs1`, the inhibition was 101% (active).

Take `COc1ccc(-c2csc(NC(=S)NC(=O)/C=C/c3ccco3)n2)cc1OC`: the inhibition was 74.2% (active). As to `CCN1C(=O)c2cccc3c(N)ccc1c23`, the inhibition is 50% (active).

With `CC1=NN(c2ccccc2)C(=O)C1`, the inhibition was 53.2% (active). With `CCN(C(=S)Nc1cc(S(=O)(=O)N2CCOCC2)ccc1Cl)c1cccc2ccccc12`, the inhibition was 11.1%. The same measure for `COCCn1c(-c2cccs2)csc1=Nc1cccnc1`: 12.7%; for `CN(C)c1ccc(C(=O)/C=C/c2ccco2)cc1`: 10.9%; for `COC12NC(=O)N(C)C1(OC)C(=O)N(C)C(=O)N2C` (centres undefined): -6.8%. The figure for `O=[N+]([O-])c1ccc(N2CCN(CCO)CC2)c2ncccc12` is -17.2%. The figure for `O=c1c2cc(N3CCOCC3)ccc2[nH]c(=S)n1CC1CCCO1` (centres undefined) is -2.6%.

In the case of `COC(=O)/C(=C\Nc1ccc(Cl)cc1Cl)NC(=O)c1ccc(OC)cc1`, the inhibition is 22.8%. Turning to `N#Cc1c(N)nc2c(c1-c1ccc3c(c1)OCO3)CCc1ccccc1-2`, the inhibition is -58.5%. The figure for `COc1ccc(-n2c(NC(=O)c3ccco3)c(C#N)c3nc4ccccc4nc32)cc1` is 101% (active); for `CCOC(=O)N1CCN(C2=C(NS(=O)(=O)c3ccc(C)cc3)C(=O)c3ccccc3C2=O)CC1` it is 85.2% (active); for `Cn1c(C(=O)N2COCC2(C)C)cc2c(=O)n3ccccc3nc21` it is -16.1%.

Regarding `Oc1ccccc1N=Cc1c(O)ccc2ccccc12`, the inhibition is 56.9% (active). As for `Nc1ccccc1NC1=CC(=O)CC(c2ccco2)C1` (centres undefined), the inhibition is 18.4%.

On to `O=S(=O)(Nc1cc2nc3ccccc3nc2n1Cc1ccccc1)c1ccc(Cl)cc1`, for which the inhibition is 102% (active).

For orientation: inhibition means the drop in the measured response relative to a control, in per cent.
